Experimental findings from PubChem BioAssay (EPA / NIEHS) are described below.

A structure can be active in one record and inactive in another. Calls of active or inactive are those of the source. The calls were made as follows: active = hit-call score of the fitted dose curve at least 0.9, where 1 is the maximum; inactive = score below 0.9.

Read-out in the assay: Interleukin 6 (IL6), IL6 (gene 3569)
The experiment in a line: LTEA_HepaRG_IL6: Life Technologies and Expression Analysis (LTEA) Assay for Interleukin 6 (IL6) using HepaRG (AID 2283509). To be noted: mRNA level, 48 h; actives raise or lower the signal. The procedure: LTEA_HepaRG is a cell based, multiplexed-readout assay that uses HepaRG, a human liver cell line, with measurements taken at 48 hours after chemical dosing on a 96-well plate.LTEA_HepaRG_IL6 is one of 102 assay component(s) measured in the LTEA HepaRG cell culture assay. It is a marker of Inflammation.Data from the assay component LTEA_HepaRG_IL6 was analyzed into 1 endpoint. This assay endpoint, LTEA_HepaRG_IL6, was analyzed with bidirectional fitting relative to DMSO as the negative control and baseline of activity. Using a type of inducible reporter, measures of mRNA induction for gain or loss-of-signal activity can be used to understand regulation of transcription factor activity. To generalize the intended target to other relatable targets, this assay endpoint is annotated to the cytokine intended target family, where the subfamily is interleukins.
A total of 1060 chemcials from the ToxCast library were tested in eight-point concentration-response experiments. Cell culture and cytotoxicity assays were conducted at Thermo Fisher Scientific's Custom Services facility (Madison, WI). A single lot of human HepaRG cells (Thermo Fisher Scientific, Frederick, MD) was used for the cell culture experiments. 96-well format collagen type I coated plates of human HepaRG cells were prepared using established methods. Briefly, cryopreserved HepaRG cells were thawed, plated at a density of approximately 100,000 cells/well in HepaRG Thaw, Plate, and General Purpose media (HPRG770, Thermo Fisher Scientific), and incubated for 48 hours. 0.5% DMSO was selected as vehicle control to balance the requisite need of DMSO in HepaRG cultures to maintain differentiation (for example, baseline metabolism, proportions of hepatocytes vs. cholangiocytes), while enabling further hepatic receptor pathway activation (for example, PXR and CAR) in response to chemical exposure. 48 hours after plating, the culture medium was replaced with HepaRG Serum-Free Incudtion Media. Cells were exposed to each test chemical in duplicate and maintained in CO2 incubators for another 48 hours. Chemical plates were thawed to room temperature and 200x concentrations of treatment groups were prepared. 8-point conentration-reponse curves were made with the highest exposure at 100 uM, followed by half-log dilutions, all in 0.5% DMSO. Each test plate contained variouse controls, induction positive controls (1mM phenobarbital), cytotoxicity positive controls ([…] aflatoxin B1), vehicle controls (0.5% DMSO), and total lysis controls (0.5% DMSO). Cell morphology images were taken using an Essen IncuCyte FLR automated microscope, with six 96-well plates imaged in about 24 minutes. Images were captured and exported and JPEG files. Spent culture media was transfered to black-well plates for the LDH assay, and remaining media was sorted at -80 C for later use. Cells were treated with RLT buffer and frozen until shipped for gene expression analysis. Total RNA was isolated from the cell suspension in 75 uL of Buffer RLT (Qiagen, Germantown, MD 20874) by Quintiles/Expression Analysis (Durham, NC) using a custom isolation procedure. Total RNA from each plate well was transferred to a preamplification plate. Fluidigm's 96.96 Dynamic ArrayTM (Fluidigm, Amsterdam, the Netherlands) technology was used for gene expression analyses by quantitative reverse transcription polymerase chain reaction (qRT-PCR, performed by Quintiles/Expression Analysis, Durham, NC)89. Standard TaqManTM Assays (Applied Biosystems/ThermoFisher Scientific, Foster City, CA) were used to assess the expression of 93 genes selected based on their selectivity and sensitivity to important hepatic receptors known to be modulated by environmental chemicals; importance in human hepatocyte functionality; and hepatotoxicity. […]
On to `CC(C)(C)CC(C)(C)c1ccc(O)cc1`, for which the compound was called inactive.
Turning to `CCOP(=S)(OCC)SCSP(=S)(OCC)OCC`, the outcome was inactive.
Usually AC50 stands for the midpoint of the concentration-response curve, whichever way the signal moves. Take `C=C(C)C(=O)[O][Sn]([CH2]CCC)([CH2]CCC)[CH2]CCC`: the AC50 was 3.28 µM (active).
Consider `CC(C)(OO)c1ccccc1`, for which the outcome was inactive.
For the compound `COc1cc(-c2ccc(N)c(OC)c2)ccc1N`, the AC50 was 13 µM (active) and the outcome was inactive.
Regarding `O=C(Nc1ccc2[nH]ccc2c1)c1cc2cc(F)ccc2n1Cc1cccc(F)c1`, the AC50 was 50 µM (active).
Turning to `CN(C)N=O`, the compound was classed as inactive.
For `CC(=O)[O][Hg][c]1ccccc1`, the AC50 is 16 µM (active).
On to `ClCC(Cl)CCl`, for which the result was inactive.
The same measure, in the same setting: next, `O=C(O)C(Cl)(Cl)Cl`: “inactive”; `CCC(=O)C(CC(C)N(C)C)(c1ccccc1)c1ccccc1` (configuration not stated): “inactive”.
Turning to `O=C(O)C(F)(F)C(F)(F)C(F)(F)C(F)(F)C(F)(F)C(F)(F)F`, the compound was called inactive.
On the same count and under the same terms, in the case of `C[C@]12CCC(=O)C[C@@H]1CC[C@@H]1[C@@H]2CC[C@]2(C)[C@@H](O)CC[C@@H]12` it was “inactive”.
Regarding `Cc1ccccc1N`, the compound was classed as inactive.
`CC(C)(c1ccccc1)c1ccc(O)c(C(C)(C)c2ccccc2)c1`: the compound was classed as inactive.
In the case of `ClC1(Cl)C2(Cl)C3(Cl)C4(Cl)C(Cl)(Cl)C5(Cl)C3(Cl)C1(Cl)C5(Cl)C24Cl` (configuration not stated), the compound was classed as inactive.
In the case of `O=C1C2(Cl)C3(Cl)C4(Cl)C(Cl)(Cl)C5(Cl)C3(Cl)C1(Cl)C5(Cl)C24Cl` (configuration not stated), the AC50 was 91.7 µM (active).
For `NC(=O)O`, the compound was classed as inactive.
Still for that read-out and setting: next, `CCOP(=S)(OCC)Oc1nc(Cl)c(Cl)cc1Cl`: “inactive”.
In the case of `O=[N+]([O-])c1ccc(O)c([N+](=O)[O-])c1`, the half-maximal activity concentration (AC50) is 60.3 µM (active).
Same read-out and setting: next, `CCN1CCC2(CC1)COc1cc3c(cc12)N(C(=O)c1ccc(-c2ccc(-c4nnc(C)o4)cc2C)cc1)CC3`: 16 µM (active).
On to `CC12CC1(C)C(=O)N(c1cc(Cl)cc(Cl)c1)C2=O` (configuration not stated), for which the compound was classed as inactive.
In the case of `CC(C)(C)c1cc(O)ccc1O`, the result was inactive.
Still for that read-out and setting: in the case of `Cn1sc(Cl)cc1=O` it was “inactive”.
In the case of `C=CC(=O)OCCCCCC(C)C`, the compound was called inactive.
As for `CCCCCCCCc1ccc(O)cc1`, the compound was classed as inactive.
Same read-out and setting: next, `O=C(O)C(F)(F)C(F)(F)C(F)(F)C(F)(F)C(F)(F)C(F)(F)C(F)(F)C(F)(F)C(F)(F)C(F)(F)F`: “inactive”.
In the case of `O=c1[nH]c(=O)[nH]c(=O)[nH]1`, the result was inactive.
As to `C[C@@H]1C[C@@H]([C@H](O)CC2CC(=O)NC(=O)C2)C(=O)[C@@H](C)C1`, the AC50 was 11.8 µM (active).
As for `CCC(C)(C)c1ccc(O)c(C(C)(C)CC)c1`, the result was inactive.
Regarding `Oc1cccc2cccnc12`, the outcome was inactive.
